The values below come from PubChem BioAssay (NCATS).

The target in experiment [1] is Lysosomal acid glucosylceramidase (Homo sapiens) (UniProt P04062). Nature of the experiment: Glucocerebrosidase-p2 (AID 348; in the data active = potency below about 10 µM; note: potency is the fitted concentration of half-maximal effect). The settings on record: purified GBA, blue fluorogenic substrate, 40 min. An outline of the steps:
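Normal human glucocerebrosidase (0.2 nM) with blue fluorogenic substrate (80 uM final) in citrate/phosphate pH 5.9 with 10mM sodium taurocholate, 0.01% tween-20; 40 min RT, NaOH/glycine stop; fluorescence Ex 365/Em 440; AC50 from a titration from 0.6 nM upwards.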

The nature of experiment [2]: AP1 Signaling Pathway (AID 357).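 Note: ME-180 reporter cells stimulated with EGF at its EC50 level; % is set by controls: 0 for no effect and ±100 for the full control effect.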 The following applies: ME-180 AP-1-bla reporter, EGF-induced, beta-lactamase ratio, 5 h; at 7.69 µM (top of the series) unless noted. The method, boiled down: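 A ratiometric CCF4 readout (405 nm excitation; 460 and 530 nm emission) quantified AP-1-driven beta-lactamase in ME-180 cells after 5 h with compound and EC50 EGF; AC50 values were derived for activators and inhibitors.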

For experiment [3], the target named is Cytochrome P450 1A2 (Homo sapiens) (UniProt P05177). Nature of the experiment: p450-cyp1a2 (AID 410; calls by dose curve; note: potency is the fitted concentration of half-maximal effect;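 for activity change, negative = inhibition: -100% = full effect of reference inhibitor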). The settings on record: recombinant CYP1A2, luciferin-ME demethylation, luminescence; series mostly up to 57 µM. The method, boiled down: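 Read-out is luminescence from luciferin produced by CYP1A2 demethylation of Luciferin-ME (100uM, at Km). Detection reagent stopped the 60 min NADPH-dependent reaction; signals were normalized to 57 uM furafylline.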

Experiment [4] is described as follows: Stat Signaling Pathway (AID 446).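 Note: ME-180 cervical cancer cells given 40 pM IL-6 alongside compound; SIE-controlled beta-lactamase reporter measured as 460/530 nm FRET emission ratio; % is set by controls: 0 for no effect and ±100 for the full control effect.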 The settings on record: ME-180 SIE beta-lactamase reporter, IL-6 stimulated, 5 h; at 7.69 µM (top of the series) unless noted. The method, boiled down:
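Emission at 460 and 530 nm (excitation 405 nm) reports SIE-controlled beta-lactamase in ME-180 cells. Cells received compound with 40 pM IL-6 for 5 hrs at 37 C; data scaled between 300 pM IL-6 and 125 nM JAK-inhibitor controls.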

The target of experiment [5] is Glucocorticoid receptor (Homo sapiens) (UniProt P04150). The experiment can be described thus: GR-EFC Redistribution (AID 451; calls by dose curve; note: potency is the fitted concentration of half-maximal effect). The following applies: CHO-K1 GR-EFC translocation, beta-gal luminescence, 2 h. The method, boiled down:
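CHO-K1 cells stably expressing nuclear-localized β-gal enzyme acceptor and GR fused C-terminally to the enzyme donor fragment; ligand-driven nuclear translocation restores β-gal by complementation. Compounds titrated up to 46 uM final, 2 h at 37 °C; luminescence read.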

Experiment [6] has as its target Mitogen-activated protein kinase 10 (Mus musculus) (UniProt Q61831). Nature of the experiment: JNK3 AlphaScreen Assay (AID 530).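 Note: kinase came from lysate of stimulated human HepG2 cells; % is set by controls: 0 for no effect and ±100 for the full control effect.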 The settings on record: JNK3 lysate, c-Jun phosphorylation; series mostly up to 57.1 µM. The method, boiled down: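 Biotinylated GST-cJun(1-79) served as substrate for JNK3 in HepG2 lysates stimulated with IL-1beta and TNF-alpha. ATP was 10 uM final, pH 7.6. Ser73 phosphorylation was quantified by AlphaScreen (680 nm excitation).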
(Alpha assays give light when donor and acceptor beads are brought close together.)

The target of experiment [7] is 3',5'-cyclic-AMP phosphodiesterase 4B (Homo sapiens) (UniProt Q07343). Nature of the experiment: qHTS Assay for Inhibitors of PDE-IV (AID 607; active = well fitted activation curve with a large enough effect in the main read-out, with a control signal flat, not every such curve was filed as active; note: % of control where 0% means no effect). The settings on record: HEK293 ACTOne CNG channel cells, membrane potential fluorescence; series mostly up to 22.9 µM. The method, boiled down: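 The readout is membrane depolarisation from a cAMP-sensing CNG channel, detected with a potential dye at ex 535/em 590. Cells were HEK293-derived (endogenous PDE-IV) at 1000 cells/well, titrated up to 22.9 uM final.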
A general note: Quantitative high-throughput screening tests each substance at several concentrations.

Experiment [8] addresses Cytochrome P450 3A4 (Homo sapiens) (UniProt P08684). Nature of the experiment: qHTS Assay for Inhibitors and Substrates of Cytochrome P450 3A4 (AID 884; active = well fitted curve in the direction sought with a large enough effect; an effect the other way counts as inactive or inconclusive; note: nearly all actives have a fitted effect of over 50% in size; note: potency is the fitted concentration of half-maximal effect). The following applies: recombinant CYP3A4, Luciferin-PPXE luminescence; series mostly up to 57.1 µM. An outline of the steps: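 Luminescent readout of luciferin produced by CYP3A4 (20 nM) dealkylation of Luciferin-PPXE, 25 uM (its KM). NADPH-driven reaction ran 60 min at RT after 10 min compound preincubation; data scaled to 57 uM ketoconazole as 100% inhibition.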

For experiment [9] the target is unchanged. The experiment can be described thus: qHTS Assay for Activators of Cytochrome P450 3A4 (AID 885; active = well fitted curve in the direction sought with a large enough effect; an effect the other way counts as inactive or inconclusive; note: nearly all actives have a fitted effect of over 65% in size). The following applies: recombinant CYP3A4, Luciferin-PPXE luminescence, 60 min; series mostly up to 57.1 µM. An outline of the steps:
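Activators are scored by enhanced luminescence from CYP3A4 conversion of luciferin-PPXE (25uM, equal to KM) to luciferin, after 60 min at RT with an NADPH-regenerating system.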

The target of experiment [10] is Cytochrome P450 2D6 (Homo sapiens) (UniProt P10635). The experiment can be described thus: qHTS Assay for Inhibitors and Substrates of Cytochrome P450 2D6 (AID 891; active = well fitted curve in the direction sought with a large enough effect; an effect the other way counts as inactive or inconclusive; note: potency is the fitted concentration of half-maximal effect; nearly all actives have a fitted effect of over 60% in size). The settings on record: recombinant CYP2D6, luciferin-ME EGE luminescence; series mostly up to 57.1 µM. The method, boiled down: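 Luminescent read-out of luciferin formed by 5 nM human CYP2D6 demethylating 30 uM Luciferin-ME EGE (Km level) over 60 min at room temperature after NADPH regeneration addition. Data normalized to full inhibition by 1.43 uM quinidine.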

The nature of experiment [11]: qHTS Assay for Identification of Small Molecule Agonists for Hypoxia Response Element Signaling Pathway (AID 914; active = well fitted activation curve with a large enough effect in the signal ratio, with a control signal flat, not every such curve was filed as active; the % refers to the signal ratio; note: % of control where 0% means no effect). The following applies: ME-180 (cervical carcinoma) HRE-bla reporter, beta-lactamase ratio, CoCl2, 17 h; activation: stronger effect = higher value. The method, boiled down:
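In Opti-MEM containing 0.5% dialyzed FBS and 10 mM HEPES, ME-180 HRE-bla cells received a compound titration and EC50 CoCl2. They were incubated 17 hours, then CCF4-loaded 2.5 hours at room temperature before ratio reading.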

A short description of experiment [12]: qHTS Assay for Lipid Storage Modulators (AID 1519; calls by dose curve). The settings on record: Drosophila S3 cells, BODIPY lipid droplet/cell ratio, laser cytometry, cells loaded with oleic acid; for activity change, negative = inhibition: at 57.5 µM (top of the series). An outline of the steps:
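Cells seeded at 5,000 per well were treated with compounds over a concentration series and loaded with oleic acid (400 uM, as added). Lipid droplet fluorescence (488 nm excitation, 500-530 nm channel) was read by laser-scanning cytometry and normalized to 20 uM Triacsin C.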

A short description of experiment [13]: Primary qHTS for small molecule stabilizers of the endoplasmic reticulum resident proteome: Secreted ER Calcium Modulated Protein (SERCaMP) assay (AID 1508630; active = well fitted curve in the direction sought with a large enough effect; an effect the other way counts as inactive or inconclusive; note: % is set by controls: 0 for no effect and ±100 for the full control effect). The following applies: SH-SY5Y GLuc-SERCaMP (Gaussia luciferase released on ER calcium loss) secretion, thapsigargin, luminescence; series mostly up to 38.4 µM. An outline of the steps:
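The SH-SY5Y reporter protocol was run at 3 concentrations up to 38.3 uM (primary) or 11 concentrations (follow-up): 16 h compound, 100 nM thapsigargin for 4 h, then extracellular luciferase luminescence.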

Setting [14] is: measured here: cell count channel max response.
[15] abbreviates: measured here: lipid channel max response.

Records with an inconclusive call do not appear. Calls of active or inactive are those of the source. Unless noted, calls come from the whole dose curve; as a rule, active = well fitted curve in either direction with a large enough effect (not every such curve was filed as active); inconclusive = small, poorly fitted or top-dose-only effect, or another doubt; inactive = flat fitted curve, though single readings scatter.

Cytochrome P450 3A4 (Homo sapiens), sequence (P08684 whole entry, looked up): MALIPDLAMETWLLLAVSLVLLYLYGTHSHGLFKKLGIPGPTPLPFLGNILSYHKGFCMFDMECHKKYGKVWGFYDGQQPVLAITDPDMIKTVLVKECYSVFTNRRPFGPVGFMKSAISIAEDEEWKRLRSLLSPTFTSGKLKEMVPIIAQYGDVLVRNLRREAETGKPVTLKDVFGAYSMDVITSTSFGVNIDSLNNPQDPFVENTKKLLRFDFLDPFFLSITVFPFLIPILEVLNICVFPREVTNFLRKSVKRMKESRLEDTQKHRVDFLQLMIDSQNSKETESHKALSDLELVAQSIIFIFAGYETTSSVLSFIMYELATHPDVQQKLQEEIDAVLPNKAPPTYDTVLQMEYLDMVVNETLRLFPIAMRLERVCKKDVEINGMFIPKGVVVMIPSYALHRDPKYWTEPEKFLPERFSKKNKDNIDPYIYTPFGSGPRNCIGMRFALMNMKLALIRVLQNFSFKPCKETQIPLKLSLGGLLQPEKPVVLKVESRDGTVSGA
Glucocorticoid receptor (Homo sapiens), sequence (P04150 whole entry, looked up, the tested form may be a part): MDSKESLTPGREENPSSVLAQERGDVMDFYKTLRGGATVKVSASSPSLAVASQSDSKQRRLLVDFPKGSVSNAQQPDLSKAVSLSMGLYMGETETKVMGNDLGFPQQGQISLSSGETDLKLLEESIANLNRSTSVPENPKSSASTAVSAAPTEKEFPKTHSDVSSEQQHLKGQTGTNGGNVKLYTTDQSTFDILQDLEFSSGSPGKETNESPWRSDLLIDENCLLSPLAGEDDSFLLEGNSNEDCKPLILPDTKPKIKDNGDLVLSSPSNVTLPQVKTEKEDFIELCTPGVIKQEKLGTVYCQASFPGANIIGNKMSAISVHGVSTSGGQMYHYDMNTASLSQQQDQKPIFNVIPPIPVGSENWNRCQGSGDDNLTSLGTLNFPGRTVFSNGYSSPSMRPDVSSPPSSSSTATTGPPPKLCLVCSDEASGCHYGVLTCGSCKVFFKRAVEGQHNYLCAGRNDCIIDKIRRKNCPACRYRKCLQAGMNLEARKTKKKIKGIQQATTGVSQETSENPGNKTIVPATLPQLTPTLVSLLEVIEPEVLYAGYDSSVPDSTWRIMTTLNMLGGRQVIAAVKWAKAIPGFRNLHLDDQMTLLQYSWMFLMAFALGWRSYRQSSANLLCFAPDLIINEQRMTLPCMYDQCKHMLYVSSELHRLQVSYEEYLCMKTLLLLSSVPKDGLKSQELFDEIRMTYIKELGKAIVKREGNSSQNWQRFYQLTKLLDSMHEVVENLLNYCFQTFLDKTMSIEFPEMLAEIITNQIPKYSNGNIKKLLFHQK
Cytochrome P450 1A2 (Homo sapiens), sequence (P05177 whole entry, looked up): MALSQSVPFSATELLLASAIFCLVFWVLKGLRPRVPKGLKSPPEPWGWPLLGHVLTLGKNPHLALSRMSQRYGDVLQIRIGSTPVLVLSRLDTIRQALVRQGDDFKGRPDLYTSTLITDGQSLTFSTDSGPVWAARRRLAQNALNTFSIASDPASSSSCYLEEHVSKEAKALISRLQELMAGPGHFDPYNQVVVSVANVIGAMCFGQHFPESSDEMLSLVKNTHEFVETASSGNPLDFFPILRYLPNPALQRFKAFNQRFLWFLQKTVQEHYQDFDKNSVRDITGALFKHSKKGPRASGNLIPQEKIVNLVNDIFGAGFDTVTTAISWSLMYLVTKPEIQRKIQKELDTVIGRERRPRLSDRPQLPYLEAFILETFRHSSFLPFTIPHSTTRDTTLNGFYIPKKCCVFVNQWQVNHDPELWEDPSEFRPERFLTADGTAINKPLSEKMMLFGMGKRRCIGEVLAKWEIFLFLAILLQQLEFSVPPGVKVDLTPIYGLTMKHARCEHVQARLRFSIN
Lysosomal acid glucosylceramidase (Homo sapiens), sequence (P04062 whole entry, looked up): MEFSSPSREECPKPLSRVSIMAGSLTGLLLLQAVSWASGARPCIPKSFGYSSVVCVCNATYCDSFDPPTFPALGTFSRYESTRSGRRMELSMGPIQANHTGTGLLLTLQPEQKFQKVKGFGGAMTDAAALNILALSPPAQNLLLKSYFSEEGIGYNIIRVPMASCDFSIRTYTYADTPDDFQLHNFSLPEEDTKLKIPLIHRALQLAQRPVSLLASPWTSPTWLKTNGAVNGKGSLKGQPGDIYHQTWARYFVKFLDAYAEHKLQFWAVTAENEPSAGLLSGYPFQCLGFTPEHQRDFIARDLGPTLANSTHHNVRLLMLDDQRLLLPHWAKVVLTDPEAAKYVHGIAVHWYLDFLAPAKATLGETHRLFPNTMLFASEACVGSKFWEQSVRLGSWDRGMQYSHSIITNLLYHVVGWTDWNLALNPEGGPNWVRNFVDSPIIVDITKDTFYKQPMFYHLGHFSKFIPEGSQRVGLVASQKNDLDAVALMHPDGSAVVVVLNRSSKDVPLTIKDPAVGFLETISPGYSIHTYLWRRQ
3',5'-cyclic-AMP phosphodiesterase 4B (Homo sapiens), sequence (Q07343 whole entry, looked up): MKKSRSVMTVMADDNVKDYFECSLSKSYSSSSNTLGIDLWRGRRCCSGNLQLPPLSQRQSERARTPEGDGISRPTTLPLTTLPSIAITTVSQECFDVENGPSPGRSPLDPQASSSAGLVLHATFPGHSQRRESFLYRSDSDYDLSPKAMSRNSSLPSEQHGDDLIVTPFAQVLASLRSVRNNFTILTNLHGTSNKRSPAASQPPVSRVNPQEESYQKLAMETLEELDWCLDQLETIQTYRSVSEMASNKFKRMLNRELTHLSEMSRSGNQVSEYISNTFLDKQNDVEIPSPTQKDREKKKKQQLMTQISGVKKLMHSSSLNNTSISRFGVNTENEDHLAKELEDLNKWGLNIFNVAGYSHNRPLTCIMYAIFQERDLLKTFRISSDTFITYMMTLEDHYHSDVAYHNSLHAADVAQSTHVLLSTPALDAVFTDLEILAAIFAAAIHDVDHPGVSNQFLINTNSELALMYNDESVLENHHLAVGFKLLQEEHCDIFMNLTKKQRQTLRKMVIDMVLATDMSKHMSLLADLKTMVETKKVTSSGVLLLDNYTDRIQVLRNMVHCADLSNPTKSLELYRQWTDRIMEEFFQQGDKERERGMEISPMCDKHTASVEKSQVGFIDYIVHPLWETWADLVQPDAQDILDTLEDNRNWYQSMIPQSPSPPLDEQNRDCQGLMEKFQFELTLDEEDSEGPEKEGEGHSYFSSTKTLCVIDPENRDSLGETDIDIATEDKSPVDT
Cytochrome P450 2D6 (Homo sapiens), sequence (P10635 whole entry, looked up): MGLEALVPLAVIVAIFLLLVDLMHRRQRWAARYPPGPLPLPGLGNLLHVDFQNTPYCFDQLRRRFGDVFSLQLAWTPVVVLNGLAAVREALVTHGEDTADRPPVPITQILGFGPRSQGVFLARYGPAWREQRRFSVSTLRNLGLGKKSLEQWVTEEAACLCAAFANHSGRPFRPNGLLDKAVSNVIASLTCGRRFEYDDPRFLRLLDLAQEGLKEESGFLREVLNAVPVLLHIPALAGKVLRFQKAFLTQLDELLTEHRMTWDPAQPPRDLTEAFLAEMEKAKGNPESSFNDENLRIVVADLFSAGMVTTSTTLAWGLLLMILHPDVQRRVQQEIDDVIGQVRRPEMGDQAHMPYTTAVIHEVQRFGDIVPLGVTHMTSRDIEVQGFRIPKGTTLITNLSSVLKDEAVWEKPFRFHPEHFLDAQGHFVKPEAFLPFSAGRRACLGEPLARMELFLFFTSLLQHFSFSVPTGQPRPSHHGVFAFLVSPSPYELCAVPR

In the case of `COc1ccccc1CN1CCCC2(CCN(C(=O)c3ccncc3)CC2)C1`, the Potency was > 11.4 µM (inactive) in [1]; 20 µM (active) in experiment [3]; > 46 µM (inactive) in [5]; 6.31 µM (active) in experiment [8]; 3.16 µM (active) in experiment [10]. Further, the activity change, negative = inhibition is -0.588% (inactive) in [2] and 1.58% (inactive) in [12]. The activity, negative = inhibition in experiment [4] was 1.91% (inactive). The Potency result in [6], in [7] and in [9] was “inactive” in each case. The activation in experiment [11] was 3.13% (inactive). Further, the max response in experiment [12] (setting [14]) is 5.27%; in experiment [12] (setting [15]), 9.4%. The result in [13] was inactive.
With `O=C(Oc1ccccc1)N1CCC2(CC1)CN(c1ccccn1)C2`, the Potency is > 11.4 µM (inactive) in [1] and > 46 µM (inactive) in experiment [5]. Besides, the figures for the activity change, negative = inhibition in experiment [2] and in experiment [12] were 5.21% (inactive) and 7.94% (inactive), respectively. The Potency entry in experiment [3], in experiment [6], in experiment [7] and in experiment [8] was “inactive” each time. Moreover, in experiment [4], the activity, negative = inhibition was -0.424% (inactive). For the same compound, the max response is 3.44% in experiment [12] (setting [14]) and 13.9% in experiment [12] (setting [15]). Also, the outcome in [13] was inactive.
`O=C(c1cc(C(F)(F)F)cc(C(F)(F)F)c1)N1CCC[C@@]2(CCN(c3ncccn3)C2)C1`: the Potency in [1] is > 11.4 µM (inactive); in [5] it was > 46 µM (inactive). The values for the activity change, negative = inhibition in [2] and in [12] were 8.42% (inactive) and 4.69% (inactive), respectively. In addition, the Potency result in experiment [3], in experiment [6], in [7] and in [9] was “inactive” each time. The activity, negative = inhibition in experiment [4] is -17.1% (inactive). In addition, the max response in experiment [12] (setting [14]) worked out at 8.96%; in experiment [12] (setting [15]) it was 17.5%. Moreover, the outcome in [13] was inactive.
For the compound `O=S(=O)(c1ccccc1)N1CCC2(CC1)CN(c1ccccn1)C2`, the Potency was > 11.4 µM (inactive) in [1] and > 46 µM (inactive) in [5]. The activity change, negative = inhibition in experiment [2] was 16% (inactive); in [12] it was -4.43% (inactive). In addition, the Potency entry in [3], in experiment [6], in [7] and in [9] was “inactive” in each case. In experiment [4], the activity, negative = inhibition was -15% (inactive). For the same compound, the max response in experiment [12] (setting [14]) is -4.86%; in experiment [12] (setting [15]), -8.67%. Moreover, the result in [13] was inactive.
`O=C(c1csnn1)N1CCC2(CC1)CCN(c1ccncc1)CC2`: the Potency was > 11.4 µM (inactive) in experiment [1] and > 46 µM (inactive) in experiment [5]. The activity change, negative = inhibition in [2] is 0.494% (inactive); in experiment [12], 1.35% (inactive). The Potency result in [3], in experiment [6], in experiment [7] and in experiment [9] was “inactive” in each case. Also, in [4], the activity, negative = inhibition was 0.543% (inactive). Also, the max response is 6.68% in experiment [12] (setting [14]) and 10% in experiment [12] (setting [15]). In addition, the result in [13] was inactive.
With `O=C(c1ccncc1)N1CCC2(CC1)CN(Cc1cc(C(F)(F)F)cc(C(F)(F)F)c1)C2`, the Potency was > 11.4 µM (inactive) in experiment [1], > 46 µM (inactive) in experiment [5] and 5.01 µM (active) in experiment [8]. For the same compound, the activity change, negative = inhibition in experiment [2] is -5.95% (inactive); in experiment [12], 0.924% (inactive). Also, the Potency entry in experiment [3], in experiment [6], in [7] and in experiment [9] was “inactive” in each case. Further, in experiment [4], the activity, negative = inhibition is -8.98% (inactive). Also, the max response in experiment [12] (setting [14]) worked out at 9.27%; in experiment [12] (setting [15]), 16.4%. Also, the result in [13] was inactive.
As for `c1ccc(C(c2ccccc2)N2CCCC3(CCNCC3)C2)cc1`, the Potency is > 11.4 µM (inactive) in [1], 7.94 µM (active) in experiment [3], > 46 µM (inactive) in experiment [5] and 1.26 µM (active) in experiment [8]. The activity change, negative = inhibition was -3.1% (inactive) in experiment [2] and -1.73% (inactive) in [12]. For the same compound, the activity, negative = inhibition in experiment [4] was 4.89% (inactive). The Potency entry in [6], in [7] and in experiment [9] was “inactive” in each case. The activation in [11] is 19.3% (inactive). Also, the max response in [12] (setting [14]) was -12.4%; in experiment [12] (setting [15]), -10.8%. For the same compound, the result in experiment [13] was inactive.
